Assay results as given in PubChem BioAssay AID651657 (Broad Institute, 2012).
Potency and affinity values are given separately. Active and inactive are the calls of the source.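 The calls were made as follows: active = signal falls, with fitted half-maximal concentration at most twice the top valid dose tested; inconclusive = flat curve with partial signal loss, or poor curve fit; inactive = the rest, including signal rising instead.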

Molecular target: DNA repair and recombination protein RAD54-like (Homo sapiens) (UniProt Q92698)
Sequence (Q92698 whole entry, looked up): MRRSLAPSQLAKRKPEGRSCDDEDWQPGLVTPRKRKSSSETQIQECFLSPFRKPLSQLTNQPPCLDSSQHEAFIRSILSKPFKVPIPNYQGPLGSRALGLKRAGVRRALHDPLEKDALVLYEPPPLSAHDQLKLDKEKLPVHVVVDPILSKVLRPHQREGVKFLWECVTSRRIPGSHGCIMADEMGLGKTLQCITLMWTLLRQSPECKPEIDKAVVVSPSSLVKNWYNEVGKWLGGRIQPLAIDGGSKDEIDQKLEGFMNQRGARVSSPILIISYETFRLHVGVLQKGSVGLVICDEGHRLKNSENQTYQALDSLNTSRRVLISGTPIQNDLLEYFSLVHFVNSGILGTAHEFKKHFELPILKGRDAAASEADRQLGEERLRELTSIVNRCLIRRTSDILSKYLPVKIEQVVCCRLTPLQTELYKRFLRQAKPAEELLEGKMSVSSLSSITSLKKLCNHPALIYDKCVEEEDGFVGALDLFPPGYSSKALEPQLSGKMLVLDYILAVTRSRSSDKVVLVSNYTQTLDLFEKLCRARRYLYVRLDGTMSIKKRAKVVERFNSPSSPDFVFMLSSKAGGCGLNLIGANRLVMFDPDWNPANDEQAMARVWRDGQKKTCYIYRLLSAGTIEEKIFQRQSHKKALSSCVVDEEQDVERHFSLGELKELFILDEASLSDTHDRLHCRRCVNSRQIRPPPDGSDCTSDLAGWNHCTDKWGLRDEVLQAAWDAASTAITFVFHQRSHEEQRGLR
Experiment: inhibitors of human RAD54 branch migration, confirmation, biochemical, fluorescence, cherry-picked samples, dose series (AID 651657)

COc1ccccc1NC(=O)CNC(=O)c1ccccc1
outcome: inactive

COc1ccccc1CNC(=O)c1cccs1
outcome: inactive

C(=C/c1nccc2c1[nH]c1ccccc12)/c1ccc2c(c1)OCO2
outcome: inactive

COc1ccccc1C(=O)C(O)c1ccccc1OC (stereo not drawn)
outcome: inactive

COC(=O)Nc1nnc(COc2ccccc2)s1
outcome: inactive

COc1ccccc1C1=NOC(Cn2c(NCCCO)nc3c2c(=O)n(C)c(=O)n3C)C1 (stereo not drawn)
outcome: inactive

O=S(=O)(c1ccc(-c2nnc(SCc3ccccc3)o2)cc1)N1CCCC1
outcome: inactive

CCN1CCN(c2cc(C)c3cc(NC(=S)N4CCCC(C)C4)ccc3n2)CC1 (stereo not drawn)
outcome: inactive

Cc1ccnc(SCC(=O)Nc2sc3c(c2C#N)CCC(C(C)(C)C)C3)n1 (stereo not drawn)
outcome: inactive

COc1ccccc1NC(=O)Cn1nnc2sc3c(c2c1=O)CC(C)(C)OC3
outcome: inactive

Cc1ccnc(Nc2nc(-c3sc(C)nc3C)cs2)c1
outcome: inactive

Cc1cccc(Cn2c(Sc3nc(C)cs3)nc3c2c(=O)[nH]c(=O)n3C)c1
outcome: inactive

O=C(NN1CCOCC1)c1cc(-c2ccc(Cl)c(Cl)c2)nc2ccccc12
outcome: inactive

COCCCNCCC(CCC(C)C)c1ccc2c(c1)OCO2 (stereo not drawn)
outcome: inactive

NC(=O)C1CCN(c2nc(-c3cccnc3)cs2)CC1
outcome: inactive

O=C(CS(=O)(=O)c1ccccc1)Nc1ccc(Br)cn1
outcome: inactive

CC1CCCCC1NC(=O)C1Cc2ccccc2CN1S(C)(=O)=O (stereo not drawn)
outcome: inactive

CN(C)CCCN(C(=O)CCOc1ccccc1)c1nc2ccc(F)cc2s1
outcome: inactive

Cn1nc(-c2ccccc2)cc1NS(=O)(=O)c1ccc(C#N)cc1
outcome: inactive

COc1ccc(N2C(=O)CSC23CCCCC3)cc1
outcome: inactive

CCN(CC)S(=O)(=O)c1ccc(Cl)c(C(=O)Nc2nnc(C)s2)c1
outcome: inactive

NCCN1CCN(CCN)CC1
outcome: inactive

Cc1ccc(C)c(N2CCN(C(=S)Nc3ccc4nc(N5CCN(C)CC5)cc(C)c4c3)CC2)c1
outcome: inactive
